Experimental data reported in PubChem BioAssay (NCATS).
Results filed as inconclusive are left out. The source made the active and inactive calls. Unless noted, the call rests on the fitted dose curve; in most records, active means well fitted curve in the direction sought with a large enough effect; inconclusive means small, poorly fitted or top-dose-only effect, or another doubt; inactive means no such curve, though single readings can be large; an effect the other way counts as inactive or inconclusive.

Columns and labels:
[1] = target: Luciferin 4-monooxygenase (Photinus pyralis) (UniProt P08659); assay: Biochemical firefly luciferase enzyme assay for NPC (AID 624030);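 further: purified P. pyralis luciferase at 10 nM with luciferin and ATP substrate; nearly all actives have a fitted effect of over 70% in size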
Method in brief: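 Counter-screen for direct inhibition of the luciferase enzyme by approved-drug library compounds, run at 10 nM enzyme in 50 mM Tris acetate (final). Luminescence was read within 5 min of enzyme-buffer addition and normalized to PTC124 versus DMSO (0%).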

[2] = target: Glutathione peroxidase 1 (Homo sapiens) (UniProt P07203); assay: Primary qHTS Assay for Inhibitors of Recombinant Selenoprotein Glutathione Peroxidase 1 (GPX1) (AID 1845191); further: nearly all actives have a fitted effect of over 65% in size
Method in brief: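 Recombinant GPX1 (10 nM final) was preincubated with compound for 30 min at room temperature, then reacted with 1 mM GSH, 0.5 mM CHP, 0.5 mM NADPH and 100 nM glutathione reductase; NADPH fluorescence (340/450 nm) was read at 0 and 15 min.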

[3] = target: Phospholipid hydroperoxide glutathione peroxidase GPX4 (Homo sapiens) (UniProt P36969); assay: Primary qHTS Assay for Inhibitors of Recombinant Selenoprotein Glutathione Peroxidase 4 (GPX4) (AID 1845192); further: nearly all actives have a fitted effect of over 65% in size
Method in brief: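 GR-coupled readout: 100 nM GR, 1 mM GSH, 0.5 mM NADPH; NADPH fluorescence (ex 340/em 450 nm) read at t=0 and after 15 min RT. GPX4 200 nM, preincubated 30 min with compound; substrate 0.5 mM CHP.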

[4] = qHTS Assay for Identifying Gametocytocidal Compounds (AID 743244); further: potency means the concentration at half of the fitted maximal effect; details: P. falciparum 3D7 stage III-V gametocytes, alamarBlue, 72 h; max response: hits give low values
Method in brief: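 Stage III-V P. falciparum 3D7 gametocytes, 20,000 per well, were exposed to compounds for 72 h at 37C, 5% CO2. AlamarBlue was then added for 24 h and viability was read as fluorescence at Ex 525/Em 598 nm.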

[5] = target: ATP-dependent 6-phosphofructokinase (Trypanosoma brucei brucei) (UniProt O15648); assay: qHTS Assay to Find Inhibitors of T. brucei phosphofructokinase: hit validation (AID 492961);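 further: luminescence reports ADP formed as PFK phosphorylates fructose-6-phosphate with ATP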
Method in brief: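 Percent activity derived from corrected luminescence, normalized between 0x and 1x enzyme controls, then fitted to concentration-response curves. Conditions: 1.25 nM PFK, 0.1 mM ATP, 0.5 mM F6P, 45 min RT.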

[6] = target: Ubiquitin carboxyl-terminal hydrolase 1 (Homo sapiens) (UniProt O94782); assay: Inhibitors of USP1/UAF1: Pilot qHTS (AID 504865);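 further: rhodamine fluorescence freed from ubiquitin-rhodamine substrate followed over time; top concentration of the series differs between compounds; nearly all actives have a fitted effect of over 35% in size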
Method in brief: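 Enzyme-free wells gave the negative control, while test wells held 1nM USP1/UAF1 preincubated with compound for 15 min at room temperature. Ub-Rho at 150nM final started the reaction, and fluorescence at 480/540 nm was recorded kinetically.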

[7] = S16 Schwann cell viability assay (CellTiter-Glo assay) (AID 624031);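 further: native untransfected S16 rat Schwann cells; cellular ATP luminescence as a viability measure; nearly all actives have a fitted effect of over 70% in size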
Method in brief: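 Rat S16 Schwann cells without reporter constructs received compound or DMSO for 24 h at 37 °C under 5% CO2. Cellular ATP was then quantified by CellTiter-Glo luminescence, with vehicle wells defined as 0% activity and cell-free wells as reference.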

[8] = S16 Schwann cell PMP22 intronic element firefly luciferase assay (AID 624032); further: potency means the concentration at half of the fitted maximal effect; nearly all actives have a fitted effect of over 30% in size
Method in brief: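 Rat S16 Schwann cells stably carrying a PMP22 intronic element-driven Fluc reporter were seeded overnight, then exposed to compounds for 24 h at 37 °C. Luminescence was normalized to PTC124 (positive control) and DMSO (0% activity).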

[9] = S16 Schwann cell PMP22 intronic element beta-lactamase assay (AID 624044; calls by dose curve; further: nearly all actives have a fitted effect of over 15% in size)
Method in brief: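 Rat S16 Schwann cells with beta-Lac driven by a PMP22 intronic element, compound-treated 24 h at 37 °C. LiveBLAzer FRET B/G read: 460 nm normalized to potassium clavulanate vs DMSO; 535 nm FRET as viability; concentration-effect curves classified.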

[10] = qHTS profiling for inhibitors of Plasmodium falciparum proliferation (AID 504749); further: nearly all actives have a fitted effect of over 60% in size; further: potency means the concentration at half of the fitted maximal effect; details: P. falciparum in erythrocytes, SYBR Green DNA, 72 h
Method in brief: (§1)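 Parasite proliferation within erythrocytes, 72 h exposure. Endpoint: SYBR Green I fluorescence after overnight lysis at room temperature. Controls: 0.29 uM artemisinin, DMSO.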

3D7 = assay: as above; details: P. falciparum in erythrocytes, SYBR Green DNA, 72 h; series mostly up to 28.7 µM
Method in brief: as §1

7G8 = assay: as above; details: P. falciparum in erythrocytes, SYBR Green DNA, 72 h; series mostly up to 28.7 µM
Method in brief: as §1

AA1029 = assay: as above; details: P. falciparum in erythrocytes, SYBR Green DNA, 72 h; series mostly up to 28.7 µM
Method in brief: as §1

AS120 = assay: as above; details: P. falciparum in erythrocytes, SYBR Green DNA, 72 h; series mostly up to 28.7 µM
Method in brief: as §1

ATS189 = assay: as above; details: P. falciparum in erythrocytes, SYBR Green DNA, 72 h; series mostly up to 28.7 µM
Method in brief: as §1

ATS95 = assay: as above; details: P. falciparum in erythrocytes, SYBR Green DNA, 72 h; series mostly up to 28.7 µM
Method in brief: as §1

C2A = assay: as above; details: P. falciparum in erythrocytes, SYBR Green DNA, 72 h; series mostly up to 28.7 µM
Method in brief: as §1

CP185 = assay: as above; details: P. falciparum in erythrocytes, SYBR Green DNA, 72 h; series mostly up to 28.7 µM
Method in brief: as §1

CP191 = assay: as above; details: P. falciparum in erythrocytes, SYBR Green DNA, 72 h; series mostly up to 28.7 µM
Method in brief: as §1

CP192 = assay: as above; details: P. falciparum in erythrocytes, SYBR Green DNA, 72 h; series mostly up to 28.7 µM
Method in brief: as §1

CP217 = assay: as above; details: P. falciparum in erythrocytes, SYBR Green DNA, 72 h; series mostly up to 28.7 µM
Method in brief: as §1

CP237 = assay: as above; details: P. falciparum in erythrocytes, SYBR Green DNA, 72 h; series mostly up to 28.7 µM
Method in brief: as §1

CP238 = assay: as above; details: P. falciparum in erythrocytes, SYBR Green DNA, 72 h; series mostly up to 28.7 µM
Method in brief: as §1

CP247 = assay: as above; details: P. falciparum in erythrocytes, SYBR Green DNA, 72 h; series mostly up to 28.7 µM
Method in brief: as §1

CP250 = assay: as above; details: P. falciparum in erythrocytes, SYBR Green DNA, 72 h; series mostly up to 28.7 µM
Method in brief: as §1

CP252 = assay: as above; details: P. falciparum in erythrocytes, SYBR Green DNA, 72 h; series mostly up to 28.7 µM
Method in brief: as §1

CP256 = assay: as above; details: P. falciparum in erythrocytes, SYBR Green DNA, 72 h; series mostly up to 28.7 µM
Method in brief: as §1

CP260 = assay: as above; details: P. falciparum in erythrocytes, SYBR Green DNA, 72 h; series mostly up to 28.7 µM
Method in brief: as §1

CP265 = assay: as above; details: P. falciparum in erythrocytes, SYBR Green DNA, 72 h; series mostly up to 28.7 µM
Method in brief: as §1

CP268 = assay: as above; details: P. falciparum in erythrocytes, SYBR Green DNA, 72 h; series mostly up to 28.7 µM
Method in brief: as §1

CP269 = assay: as above; details: P. falciparum in erythrocytes, SYBR Green DNA, 72 h; series mostly up to 28.7 µM
Method in brief: as §1

CP286 = assay: as above; details: P. falciparum in erythrocytes, SYBR Green DNA, 72 h; series mostly up to 28.7 µM
Method in brief: as §1

CP291 = assay: as above; details: P. falciparum in erythrocytes, SYBR Green DNA, 72 h; series mostly up to 28.7 µM
Method in brief: as §1

CP325 = assay: as above; details: P. falciparum in erythrocytes, SYBR Green DNA, 72 h; series mostly up to 28.7 µM
Method in brief: as §1

CP335 = assay: as above; details: P. falciparum in erythrocytes, SYBR Green DNA, 72 h; series mostly up to 28.7 µM
Method in brief: as §1

DFO2036 = assay: as above; details: P. falciparum in erythrocytes, SYBR Green DNA, 72 h; series mostly up to 28.7 µM
Method in brief: as §1

DIV14 = assay: as above; details: P. falciparum in erythrocytes, SYBR Green DNA, 72 h; series mostly up to 28.7 µM
Method in brief: as §1

DIV17 = assay: as above; details: P. falciparum in erythrocytes, SYBR Green DNA, 72 h; series mostly up to 28.7 µM
Method in brief: as §1

Dd2 = assay: as above; details: P. falciparum in erythrocytes, SYBR Green DNA, 72 h; series mostly up to 28.7 µM
Method in brief: as §1

ECU = assay: as above; details: P. falciparum in erythrocytes, SYBR Green DNA, 72 h; series mostly up to 28.7 µM
Method in brief: as §1

FAB9 = assay: as above; details: P. falciparum in erythrocytes, SYBR Green DNA, 72 h; series mostly up to 28.7 µM
Method in brief: as §1

GB4 = assay: as above; details: P. falciparum in erythrocytes, SYBR Green DNA, 72 h; series mostly up to 28.7 µM
Method in brief: as §1

HB3 = assay: as above; details: P. falciparum in erythrocytes, SYBR Green DNA, 72 h; series mostly up to 28.7 µM
Method in brief: as §1

ICS = assay: as above; details: P. falciparum in erythrocytes, SYBR Green DNA, 72 h; series mostly up to 28.7 µM
Method in brief: as §1

JCK = assay: as above; details: P. falciparum in erythrocytes, SYBR Green DNA, 72 h; series mostly up to 28.7 µM
Method in brief: as §1

N140 = assay: as above; details: P. falciparum in erythrocytes, SYBR Green DNA, 72 h; series mostly up to 28.7 µM
Method in brief: as §1

P93_24 = assay: as above; details: P. falciparum in erythrocytes, SYBR Green DNA, 72 h; series mostly up to 28.7 µM
Method in brief: as §1

P94_40 = assay: as above; details: P. falciparum in erythrocytes, SYBR Green DNA, 72 h; series mostly up to 28.7 µM
Method in brief: as §1

PAD = assay: as above; details: P. falciparum in erythrocytes, SYBR Green DNA, 72 h; series mostly up to 28.7 µM
Method in brief: as §1

PC49 = assay: as above; details: P. falciparum in erythrocytes, SYBR Green DNA, 72 h; series mostly up to 28.7 µM
Method in brief: as §1

SC27B = assay: as above; details: P. falciparum in erythrocytes, SYBR Green DNA, 72 h; series mostly up to 28.7 µM
Method in brief: as §1

TAB109 = assay: as above; details: P. falciparum in erythrocytes, SYBR Green DNA, 72 h; series mostly up to 28.7 µM
Method in brief: as §1

TAB113 = assay: as above; details: P. falciparum in erythrocytes, SYBR Green DNA, 72 h; series mostly up to 28.7 µM
Method in brief: as §1

W2 = assay: as above; details: P. falciparum in erythrocytes, SYBR Green DNA, 72 h; series mostly up to 28.7 µM
Method in brief: as §1

Measured: Potency

Chain of Glutathione peroxidase 1 (Homo sapiens) (P07203 whole entry, looked up): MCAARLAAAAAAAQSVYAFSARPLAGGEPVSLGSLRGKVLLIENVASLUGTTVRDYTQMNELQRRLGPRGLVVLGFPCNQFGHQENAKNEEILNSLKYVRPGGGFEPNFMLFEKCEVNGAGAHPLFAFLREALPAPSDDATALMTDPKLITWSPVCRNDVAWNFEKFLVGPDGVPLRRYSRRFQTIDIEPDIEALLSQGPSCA
Chain of Luciferin 4-monooxygenase (Photinus pyralis) (P08659 whole entry, looked up): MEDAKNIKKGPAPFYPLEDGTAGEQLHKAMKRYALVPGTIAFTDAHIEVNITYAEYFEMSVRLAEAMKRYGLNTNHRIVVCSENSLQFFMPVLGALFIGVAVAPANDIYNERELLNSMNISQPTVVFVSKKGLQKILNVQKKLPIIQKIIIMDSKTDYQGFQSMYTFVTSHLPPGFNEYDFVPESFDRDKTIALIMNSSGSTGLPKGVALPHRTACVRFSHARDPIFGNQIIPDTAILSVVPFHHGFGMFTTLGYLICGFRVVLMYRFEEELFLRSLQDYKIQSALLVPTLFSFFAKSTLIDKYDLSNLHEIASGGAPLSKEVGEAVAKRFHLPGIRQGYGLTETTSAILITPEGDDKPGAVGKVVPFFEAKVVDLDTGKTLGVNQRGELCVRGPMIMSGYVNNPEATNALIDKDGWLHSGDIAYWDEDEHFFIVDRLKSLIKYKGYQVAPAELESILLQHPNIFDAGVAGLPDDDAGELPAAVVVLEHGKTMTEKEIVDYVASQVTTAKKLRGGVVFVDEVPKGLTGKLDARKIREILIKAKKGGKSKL
Chain of Phospholipid hydroperoxide glutathione peroxidase GPX4 (Homo sapiens) (P36969 whole entry, looked up): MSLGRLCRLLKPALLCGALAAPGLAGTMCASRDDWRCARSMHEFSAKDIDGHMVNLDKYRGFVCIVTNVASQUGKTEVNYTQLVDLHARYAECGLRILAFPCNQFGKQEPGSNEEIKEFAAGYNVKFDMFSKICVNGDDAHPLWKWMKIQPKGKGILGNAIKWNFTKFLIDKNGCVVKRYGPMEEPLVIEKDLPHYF
Chain of ATP-dependent 6-phosphofructokinase (Trypanosoma brucei brucei) (O15648 whole entry, looked up): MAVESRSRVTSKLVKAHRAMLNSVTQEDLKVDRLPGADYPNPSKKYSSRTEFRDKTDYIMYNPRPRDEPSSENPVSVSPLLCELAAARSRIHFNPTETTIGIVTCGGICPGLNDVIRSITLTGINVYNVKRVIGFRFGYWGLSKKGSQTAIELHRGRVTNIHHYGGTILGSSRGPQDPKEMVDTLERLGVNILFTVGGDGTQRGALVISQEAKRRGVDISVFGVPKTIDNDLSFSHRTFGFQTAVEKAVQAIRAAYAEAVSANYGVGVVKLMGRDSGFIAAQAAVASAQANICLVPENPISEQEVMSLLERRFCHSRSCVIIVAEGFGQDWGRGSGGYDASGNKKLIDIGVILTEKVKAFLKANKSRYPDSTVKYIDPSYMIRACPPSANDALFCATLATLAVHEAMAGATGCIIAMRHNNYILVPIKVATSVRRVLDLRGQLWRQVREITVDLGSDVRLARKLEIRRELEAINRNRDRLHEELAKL
Chain of Ubiquitin carboxyl-terminal hydrolase 1 (Homo sapiens) (O94782 whole entry, looked up): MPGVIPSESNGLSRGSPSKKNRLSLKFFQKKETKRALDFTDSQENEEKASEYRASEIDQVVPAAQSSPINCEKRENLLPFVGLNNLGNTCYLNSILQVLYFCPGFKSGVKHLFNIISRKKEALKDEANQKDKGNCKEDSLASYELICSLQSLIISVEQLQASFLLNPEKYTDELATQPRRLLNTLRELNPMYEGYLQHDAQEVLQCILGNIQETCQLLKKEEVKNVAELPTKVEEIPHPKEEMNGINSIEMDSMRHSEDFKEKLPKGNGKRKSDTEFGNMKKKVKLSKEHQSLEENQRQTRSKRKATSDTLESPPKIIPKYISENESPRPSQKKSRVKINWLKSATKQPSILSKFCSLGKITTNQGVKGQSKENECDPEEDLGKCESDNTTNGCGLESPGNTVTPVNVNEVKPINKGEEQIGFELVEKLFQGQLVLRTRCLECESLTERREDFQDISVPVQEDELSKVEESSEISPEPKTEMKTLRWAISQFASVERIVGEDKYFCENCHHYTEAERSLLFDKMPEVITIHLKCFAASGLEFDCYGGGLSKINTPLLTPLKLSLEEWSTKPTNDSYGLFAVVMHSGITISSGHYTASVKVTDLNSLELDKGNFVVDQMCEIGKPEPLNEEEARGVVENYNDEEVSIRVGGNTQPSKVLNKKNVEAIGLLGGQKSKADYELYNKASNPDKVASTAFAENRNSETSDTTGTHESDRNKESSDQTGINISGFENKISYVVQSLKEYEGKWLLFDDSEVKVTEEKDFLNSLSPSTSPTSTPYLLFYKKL

CC(C)CC(NC(=O)CNC(=O)C(Cc1ccc(O)cc1)NC(=O)C(CO)NC(=O)C(Cc1c[nH]c2ccccc12)NC(=O)C(Cc1cnc[nH]1)NC(=O)C1CCC(=O)N1)C(=O)NC(CCCN=C(N)N)C(=O)N1CCCC1C(=O)NCC(N)=O (stereo not given)
inactive: [1] | [2] | [3]

CN[C@@H]1[C@@H](O)[C@@H](O[C@@H]2[C@@H](O)[C@H](OC3O[C@H](CN)[C@@H](O)[C@H](O)[C@H]3O)[C@@H](N)C[C@H]2NC(=O)[C@@H](O)CN)OC[C@]1(C)O (stereo not given in full)
inactive: [2] | [3]

NCCCC(N)C(=O)O (stereo not given)
inactive: [1] | [2] | [3]

N=C(N)c1ccc(OCCCOc2ccc(C(=N)N)cc2Br)c(Br)c1
active: [4] 7.08 µM
inactive: [1] | [2] | [3]

CO[C@@H]1[C@@H](OC2OC(C)C(OC3CC(C)(O)C(OC(=O)CC(C)C)C(C)O3)C(N(C)C)C2O)[C@@H](CC=O)C[C@@H](C)C(=O)/C=C\C2O[C@H]2C[C@@H](C)OC(=O)C[C@H]1OC(C)=O (stereo not given in full)
inactive: [5] | [6] | [1] | [7] | [9] | [2] | CP192 | FAB9 | JCK | PC49
active: [8] 5.73 µM | [10]; parasite line A 11.2 µM | [10]; parasite line B 10 µM | 3D7 11.2 µM | 7G8 8.91 µM | AA1029 5.01 µM | AS120 10 µM | ATS189 11.2 µM | ATS95 11.2 µM | C2A 10 µM | CP185 7.94 µM | CP191 11.2 µM | CP217 10 µM | CP237 10 µM | CP238 10 µM | CP247 11.2 µM | CP250 10 µM | CP252 5.01 µM | CP256 5.01 µM | CP260 7.94 µM | CP265 11.2 µM | CP268 8.49 µM | CP269 4.78 µM | CP286 4.47 µM | CP291 6.75 µM | CP325 2.69 µM | CP335 6.75 µM | DFO2036 10 µM | DIV14 12 µM | DIV17 10.7 µM | Dd2 0.891 µM | ECU 8.91 µM | GB4 13.5 µM | HB3 11.2 µM | ICS 5.01 µM | N140 8.91 µM | P93_24 8.91 µM | P94_40 8.91 µM | PAD 11.2 µM | SC27B 10 µM | TAB109 3.98 µM | TAB113 12.6 µM | W2 1.69 µM
